Bioassay records deposited in PubChem BioAssay by National Center for Advancing Translational Sciences (NCATS).
VP16 counter = counter-screen for ROR gamma inhibitors: Gal4-VP16 reporter; AID 2546; hit rate 3.5% among 310,000; Potency, µM (doses to about 53.6 µM), most hits filed as inhibitors; Drosophila S2 Gal4-VP16 UAS-luciferase, luminescence, 20 h;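 also: Gal4-VP16 expression switched on by copper sulfate through the metallothionein promoter; nearly all actives have a fitted effect of over 50% in size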
ERG-DNA inh = ERG Ets/DNA interaction inhibition; P11308; fluorescence polarization, His-ERG Ets domain / labelled DNA; Potency, µM (top dose mostly 76.9 µM), hits mostly inhibitors; hit rate 0.028% among 370,000; AID 624246; active = well fitted inhibition curve with a large enough effect in the polarisation, with a control signal flat; inconclusive = small, poorly fitted or top-dose-only effect, or effect the other way, or a change in a side signal; inactive = no such curve, though single readings can be large or run the other way; the % refers to the polarisation;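 also: polarization taken with two DNA probes labelled with fluorescein and Texas red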
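His-tagged ERG Ets domain (1 uM in the protein solution; 300mM KCl, 50mM Tris-HCl, 1mM EDTA, 1mM DTT, pH 7.5) received compound, then a probe mix of 5 nM fluorescein-DNA and 100nM Texas-615-DNA. Fluorescence polarization was read for both dyes.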
Integrin act MD = integrin-mediated muscular dystrophy alleviation activation | hit rate 0.064% among 350,000 | alpha7betagal myoblasts, beta-gal FDG fluorescence, 48 h | Potency, µM (titrated, usually from 38.3 µM), usual class: activators; also: nearly all actives have a fitted effect of over 60% in size
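Alpha7betagal+/- myoblasts (passage 13) were plated 16-24 hr, then exposed to compounds (1:260 dilution of DMSO stock) for 48 hours at 37C. After MPER lysis, β-galactosidase reporter activity was read as FDG fluorescence (ex 480/em 540) after 30 minutes.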
RORg inh = ROR gamma (mouse) transcription inhibition; P51450; Drosophila S2 Gal4-RORgamma UAS-luciferase reporter, 20 h; Potency, µM (top dose mostly 53.6 µM), usual class: inhibitors; hit rate 5.4% among 310,000; AID 2551; also: nearly all actives have a fitted effect of over 60% in size
Target sequence (P51450 whole entry, looked up, the tested form may be a part): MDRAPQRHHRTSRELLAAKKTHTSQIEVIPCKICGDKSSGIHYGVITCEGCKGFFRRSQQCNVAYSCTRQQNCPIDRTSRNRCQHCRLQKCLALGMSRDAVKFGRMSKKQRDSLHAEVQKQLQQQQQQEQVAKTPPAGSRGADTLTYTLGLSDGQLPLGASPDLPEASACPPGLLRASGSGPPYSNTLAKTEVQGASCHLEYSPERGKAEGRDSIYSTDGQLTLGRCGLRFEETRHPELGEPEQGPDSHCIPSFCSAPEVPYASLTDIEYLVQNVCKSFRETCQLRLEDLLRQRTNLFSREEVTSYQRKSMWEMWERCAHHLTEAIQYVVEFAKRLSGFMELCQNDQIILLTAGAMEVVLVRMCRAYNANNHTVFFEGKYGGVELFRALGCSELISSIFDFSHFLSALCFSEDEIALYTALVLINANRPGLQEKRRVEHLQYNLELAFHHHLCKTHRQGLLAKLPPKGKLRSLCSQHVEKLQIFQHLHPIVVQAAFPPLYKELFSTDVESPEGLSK
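Compounds are pin-transferred onto Drosophila Schneider cells expressing a copper-inducible Gal4–ROR gamma transactivation domain fusion. After 1 hr, copper sulfate is added to 700 uM final; luciferase is read 20 hr later.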
Giardia kill = Giardia lamblia killing; AID 540267; activity change, % at 7.66 µM, hits read low; hit rate 0.15% among 340,000; Giardia lamblia trophozoite viability; in the data active = activity change below about -80%; inconclusive = between about -30% and that limit;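 also: parasites exposed to compound for two days anaerobically before the ATP read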
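Media and compound were dispensed first, then trophozoites at 100 cells/well; plates sat 48 hrs at 37 deg C without oxygen before ATP luminescence reagent was added and read after 15-30 min at room temperature.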
Of the large screens only hits and unclear results are named; the others gave an inactive call. Only a selection was taken, and hits are over-represented in it overall. Unless noted, calls follow the shape of the dose curve; as a rule, active = well fitted curve in the direction sought with a large enough effect; inconclusive = small, poorly fitted or top-dose-only effect, or another doubt; inactive = no such curve, though single readings can be large; an effect the other way counts as inactive or inconclusive.

CC(C)(C)Nc1oc(-c2ccccc2)nc1-c1ccccc1F	none (no result: ERG-DNA inh, Integrin act MD, Giardia kill)
CC(CC(=O)Nc1nccs1)c1ccccc1 (centres undefined)	none
Cc1ccc(S(=O)(=O)Nc2ccc(NS(=O)(=O)c3ccc(C)cc3)c3ncccc23)cc1	VP16 counter 5.6µM, RORg inh 5µM (no result: ERG-DNA inh, Integrin act MD, Giardia kill)
COCCn1c(=S)[nH]c2cc(C(=O)NCc3ccccc3)ccc2c1=O	none (no result: VP16 counter, ERG-DNA inh, RORg inh, Giardia kill)
Cc1ccc(C)c(/C=C/C(=O)c2ccccc(=O)c2O)c1	VP16 counter 5µM, RORg inh 3.2µM
CCCc1nc(Nc2nc3ccccc3o2)nc(C)c1C(=O)OCC	VP16 counter inconclusive, RORg inh 6.31µM
COc1cc2c(cc1OC)CN(c1nc(CN3CCOCC3)nc3sc4c(c13)CCCC4)CC2	VP16 counter inconclusive, RORg inh 14µM
CC(C)(C)n1cn[nH]c1=S	RORg inh 11µM
CC(C)=CCC/C(C)=C/C=N/NC(=O)c1cccc([N+](=O)[O-])c1	VP16 counter 1.41µM, RORg inh 1.58µM
COc1cccc(-c2nc(-c3ccc(-c4ccccc4)nc3OC)no2)c1	none (no result: VP16 counter, Integrin act MD, RORg inh, Giardia kill)
OCCN(Cc1ccccc1)C(=S)Nc1ccc(Cl)cc1Cl	VP16 counter inconclusive, RORg inh inconclusive
OCCN1CCN(C(=S)Nc2ccc(Oc3ccccc3)cc2)CC1	none
CC(C)Sc1ncc(Cl)c(C(=O)N(Cc2ccc(N(C)C)cc2)C2CCS(=O)(=O)C2)n1 (centres undefined)	none (no result: VP16 counter, Integrin act MD, RORg inh, Giardia kill)
O=C(Nc1nc(-c2ccccn2)cs1)c1cccc(-n2cnnn2)c1	RORg inh 5.01µM
O=C(CCS(=O)(=O)c1ccccc1)Nc1cccc(-c2nc3ccccc3s2)c1	RORg inh inconclusive
CN1CCN(c2ncnc3ccc(-c4cccc(NS(C)(=O)=O)c4)cc23)CC1	none (no result: ERG-DNA inh, Integrin act MD, Giardia kill)
COc1ccc(-c2c(C)n([O-])c3c([n+]2=O)CCCC3)cc1OC	none (no result: ERG-DNA inh, Integrin act MD, Giardia kill)
CCN(CC)c1ccc(C2NC(=O)c3ccccc3N2)cc1 (centres undefined)	Giardia kill -86 (no result: VP16 counter, RORg inh)
S=c1[nH]cc(-c2ccc(Cl)cc2)n1Cc1ccccc1	VP16 counter 2.8µM, RORg inh 2.5µM
Cc1noc(Cn2c(=O)c3ccccc3n(CC(=O)Nc3cccc(Cl)c3C)c2=O)n1	none (no result: VP16 counter, Integrin act MD, RORg inh, Giardia kill)
S=C(NCCC(c1ccccc1)c1ccccc1)Nc1ccccc1Cl	VP16 counter inconclusive, RORg inh 13µM
Cc1ccc(Cn2ncc3c(NCCN(C)C)ncnc32)cc1	none
Cc1ccc(-n2ncc3c(NCc4ccccc4)ncnc32)cc1C	none (no result: VP16 counter, Integrin act MD, RORg inh, Giardia kill)
CCOc1ccc(C2C3=C(CCCC3=O)Nc3nc(C(F)(F)F)nn32)cc1OC (centres undefined)	none
Cc1ccc2nc(N/N=C/c3ccccc3F)nc(-c3ccccc3)c2c1	VP16 counter 11µM, RORg inh inconclusive
CN(C)CCn1c(=S)[nH]c2ncccc2c1=O	none
CC(C)Cn1nnnc1S(=O)(=O)CCc1ccccc1	none (no result: ERG-DNA inh, Integrin act MD, Giardia kill)
O=C(Nc1ccc(F)cc1)NC1CCCCC1	none (no result: ERG-DNA inh)
CCOc1ccc(CNc2nc3ccccc3n2CCN2CCOCC2)cc1	none
Cc1ccc(-c2nn(-c3ccccc3)cc2CO)cc1	none
COc1cc(NS(=O)(=O)c2cccc([N+](=O)[O-])c2)c2ncccc2c1	VP16 counter 2µM, RORg inh 1.1µM (no result: ERG-DNA inh, Integrin act MD, Giardia kill)
Cc1ccc(NC(=S)N(CCN(C)C)Cc2cccs2)c(C)c1	RORg inh inconclusive
COc1ccc(CNC(=O)CN2C(=O)COc3ccc(S(=O)(=O)Nc4ccccc4)cc32)cc1	none (no result: VP16 counter, Integrin act MD, RORg inh, Giardia kill)
O=C(COCc1cc(-c2ccc(F)cc2)on1)Nc1cccc(Cl)c1Cl	none (no result: VP16 counter, Integrin act MD, RORg inh, Giardia kill)
COc1cc(OC)cc(C(=O)NC(=S)N2CCCCC2c2cccnc2)c1 (centres undefined)	VP16 counter 3.98µM
CCCCN1C=CC(=C2C(=O)c3ccccc3C2=O)C=C1	Giardia kill -95
CN(C)Cc1ccccc1-c1nc(NCc2cccs2)c2ccccc2n1	none (no result: ERG-DNA inh, Integrin act MD, Giardia kill)
O=C1C2C3C=CC(C3)C2C(=O)N1c1ccccc1 (centres undefined)	none
O=C1C(Cc2ccccc2)NC(=S)N1c1ccccc1 (centres undefined)	VP16 counter inconclusive, RORg inh 11µM
Cc1ccc(/C=C/C(=O)c2ccccc(=O)c2O)c(C)c1	VP16 counter inconclusive, RORg inh 7.1µM
CO[C@]1(NC(=O)C2SC(=C(C(N)=O)C(=O)O)S2)C(=O)N2C(C(=O)O)=C(CSc3nnnn3C)CS[C@H]21 (some centres undefined)	none (no result: ERG-DNA inh, Integrin act MD, Giardia kill)
Nc1[nH]c(N=NC(=O)c2ccccc2)c2ccccc12	VP16 counter inconclusive, RORg inh 8.91µM (no result: ERG-DNA inh)
O=C(/C=C/c1cccc([N+](=O)[O-])c1)NC(=S)Nc1ccc(CN2CCOCC2)cc1	VP16 counter inconclusive, RORg inh 13µM
Cc1cc(Nc2ccccc2)nc(NCc2ccccc2)n1	VP16 counter 11µM, RORg inh 2.8µM
CCc1ccc(C2(O)CC(C(F)(F)F)=NN2C(=O)Cc2ccc([N+](=O)[O-])cc2)cc1 (centres undefined)	RORg inh inconclusive
Cn1cccc1CNC(=S)Nc1ccccc1Cl	RORg inh 6.3µM
COc1ccccc1-c1nc2ccc(Cl)cc2c(=O)n1O	none
O=[N+]([O-])c1ccc(S(=O)(=O)NNC(=S)NCCc2ccccc2)cc1	VP16 counter 11µM, RORg inh 8.9µM
O=C(NC(=S)NC1CCCCC1)c1ccc(F)cc1	VP16 counter 4.5µM, RORg inh 3.2µM
C/C(=N/O)c1c(O)c(C)c(-c2ccccc2)n(-c2ccccc2)c1=O	VP16 counter 5.6µM, RORg inh 5.6µM
O=C(CSc1nnc(NC(=O)c2ccc3c(c2)OCO3)s1)NCc1ccco1	VP16 counter inconclusive, RORg inh 12.6µM, Giardia kill inconclusive
Cc1ccc(-c2n[nH]c(=S)nc2-c2ccc(C)cc2)cc1	VP16 counter inconclusive, RORg inh 5µM
CC1=CN2C(=N)/C(=C/c3ccc([N+](=O)[O-])o3)C(=O)N=C2S1	VP16 counter 5µM, ERG-DNA inh inconclusive, RORg inh 11µM
CC(c1ccccc1)N1CCC(CNC(=S)Nc2cccc(Cl)c2)C1 (centres undefined)	VP16 counter inconclusive, RORg inh 10µM
Cc1ccc(N2C(=O)C3C4C=CC(CNC(=S)N5CCN(c6cccc(C)c6)C(C)C5)(O4)C3C2=O)cc1 (centres undefined)	VP16 counter inconclusive, RORg inh 8.9µM
O=[N+]([O-])c1cc(/C=N/Nc2nc3ccccc3[nH]2)c(O)cc1O	VP16 counter 3.2µM, RORg inh 3.5µM
